The record followed here is paper PMC4336329 (PLoS ONE, 2015).

About 2,200 (0.71%) of roughly 310,000 compounds showed an effect of 50% or more. The effect is printed as a negative number. Only a selection was taken, and strong results are over-represented in it overall.

Sequence of human ether-à-go-go-related gene (hERG) potassium channel (Q12809 whole entry, looked up): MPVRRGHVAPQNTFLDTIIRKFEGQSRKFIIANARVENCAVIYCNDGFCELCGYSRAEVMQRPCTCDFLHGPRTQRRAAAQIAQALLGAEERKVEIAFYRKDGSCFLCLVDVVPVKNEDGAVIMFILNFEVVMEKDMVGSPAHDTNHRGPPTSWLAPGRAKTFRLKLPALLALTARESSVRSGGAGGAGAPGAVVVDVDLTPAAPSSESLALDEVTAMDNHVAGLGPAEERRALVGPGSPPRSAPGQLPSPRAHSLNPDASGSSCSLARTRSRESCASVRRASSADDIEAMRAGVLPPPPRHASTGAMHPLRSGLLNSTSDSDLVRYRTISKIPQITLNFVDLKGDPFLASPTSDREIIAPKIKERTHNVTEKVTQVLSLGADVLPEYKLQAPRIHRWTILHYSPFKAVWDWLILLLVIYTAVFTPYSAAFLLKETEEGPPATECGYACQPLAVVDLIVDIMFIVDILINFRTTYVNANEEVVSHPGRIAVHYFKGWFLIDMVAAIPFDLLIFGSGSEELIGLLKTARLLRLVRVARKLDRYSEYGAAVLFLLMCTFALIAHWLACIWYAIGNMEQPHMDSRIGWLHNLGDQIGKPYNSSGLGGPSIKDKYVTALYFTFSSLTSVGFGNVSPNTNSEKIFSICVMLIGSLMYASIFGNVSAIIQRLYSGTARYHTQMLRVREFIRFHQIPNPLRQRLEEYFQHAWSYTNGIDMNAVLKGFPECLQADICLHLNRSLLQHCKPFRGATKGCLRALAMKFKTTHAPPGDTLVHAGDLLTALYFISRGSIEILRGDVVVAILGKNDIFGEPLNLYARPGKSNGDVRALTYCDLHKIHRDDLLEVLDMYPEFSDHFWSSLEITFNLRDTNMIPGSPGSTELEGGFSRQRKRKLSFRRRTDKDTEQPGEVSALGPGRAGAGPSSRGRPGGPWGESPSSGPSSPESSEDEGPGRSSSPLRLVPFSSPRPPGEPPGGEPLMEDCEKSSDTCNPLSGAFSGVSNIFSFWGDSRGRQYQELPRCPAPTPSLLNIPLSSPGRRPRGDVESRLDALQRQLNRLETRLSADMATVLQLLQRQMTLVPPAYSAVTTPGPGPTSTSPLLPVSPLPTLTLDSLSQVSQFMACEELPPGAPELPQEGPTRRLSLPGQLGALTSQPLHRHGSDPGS

The target in this test is human ether-à-go-go-related gene (hERG) potassium channel (human, UniProt Q12809). In words: primary screen, population patch clamp on CHO cells stably expressing hERG; higher = less effect of the substance. How it is done:
Briefly, Chinese hamster ovary (CHO) cells stably expressing the hERG channel were dislodged from tissue culture flasks and dispensed into PPC plates. […] During the recording, background leak currents were estimated by a 100 ms step to -80 mV from an initial holding potential of -70 mV and subtracted from the subsequent current measurement. The campaign was conducted in two phases using slight differences in recording protocol. In the first phase, the initial voltage pulse used a 100 ms step to -30 mV from a holding potential of -70 mV, a 2 s conditioning step to +25 mV, and a 2 s test step to -30 mV. During the second phase of the screen, the potential during the conditioning step was raised to +45 mV. In both phases of the campaign, a secondary voltage pulse was applied using the same parameters as the second phase initial pulse. The initial and secondary pulses were applied in the absence of compound, and upon application of 1 μM and 10 μM test concentrations. Small molecule effects on hERG current density were quantified by […].
For the compound `O=C(NCCN1CCN(Cc2ccc([N+](=O)[O-])cc2)CC1)C(=O)Nc1ccccc1`, the “hERG current change (%, negative = inhibition) at 1uM” value was -53.8%. Take `O=C(Cc1ccc(NS(=O)(=O)c2cccc(C(F)(F)F)c2)cc1)NCCN1CCOCC1`: the “hERG current change (%, negative = inhibition) at 1uM” value was 5.88%.

On to `CC(CN1CCOCC1)OC(=O)C1COc2ccccc2O1.Cl` (stereo not shown), for which the “hERG current change (%, negative = inhibition) at 1uM” value is 7.15%. Regarding `O=C(/C=C/c1ccccc1Cl)c1cccnc1`, the “hERG current change (%, negative = inhibition) at 1uM” value is given as 6.53%.

As for `C=CCNC(=O)c1c(Cl)cccc1Cl`, the “hERG current change (%, negative = inhibition) at 1uM” value is listed as 6.34%.

In the case of `C=CCc1ccc(OCC(O)CN2CCCCC2)c(OC)c1` (stereo not shown), the “hERG current change (%, negative = inhibition) at 1uM” value came to -16.5%. For the compound `COc1ccc(C(CCN)c2ccc3c(c2)OCO3)cc1` (stereo not shown), the “hERG current change (%, negative = inhibition) at 1uM” value is 13.6%. The result for `CC(=O)c1cccc(NC(=O)/C(=C/c2ccco2)NC(=O)c2ccco2)c1` reads 10.1%. In the case of `Cc1ccc(C(=O)N/C(=C\c2ccco2)C(=O)NCCN2CCOCC2)cc1`, the “hERG current change (%, negative = inhibition) at 1uM” value was 5.85%. As for `O=S(=O)(NCC(c1cccnc1)N1CCN(Cc2ccccc2)CC1)c1ccccc1` (stereo not shown), the figure is -52.4%; as for `COc1cccc(-c2cccc(NC(=O)C3CCN(C4CCOCC4)CC3)c2)c1`, -14.6%; as for `CC1=C(C(=O)NC2CC(C)(C)Cc3c2cnn3-c2cccc(F)c2)OCCO1` (stereo not shown), -3.59%.

Turning to `N#Cc1nc(-c2ccc(F)cc2)oc1NCc1cccc2c1OCO2`, the “hERG current change (%, negative = inhibition) at 1uM” value was 13.6%. The result for `C[N+](C)(C)CCCCCCCCCC[N+](C)(C)C.[Br-]` reads 7.97%; that for `CN(C)CCCn1cnc2c(c1=N)C(c1ccccc1)c1ccc3ccccc3c1O2` (stereo not shown), -61.9%.

Consider `O=C(c1ccc2c(c1)OCO2)C1CCCN(Cc2cn[nH]c2-c2cccc(F)c2)C1` (stereo not shown), for which the “hERG current change (%, negative = inhibition) at 1uM” value was determined as -42.7%.

As for `O=C(c1ccco1)N1CCN(C(=O)c2ccc(-c3cccc(C(F)(F)F)c3)o2)CC1`, the “hERG current change (%, negative = inhibition) at 1uM” value was -63.5%.

Regarding `COc1cccc(/C=C2\SC(N)=NC2=O)c1OS(=O)(=O)c1ccccc1`, the “hERG current change (%, negative = inhibition) at 1uM” value is 2.6%. The result for `O=[N+]([O-])c1ccc(OCC(O)CN(CCO)CCO)cc1` (stereo not shown) reads -16.9%.

Regarding `Cc1sc2ncn(CC(=O)NCCCC(=O)N3CCC4(CC3)OCCO4)c(=O)c2c1C`, the “hERG current change (%, negative = inhibition) at 1uM” value is 10.7%.

For the compound `COc1ccc(C[C@H]2c3cc(O)c(OC)cc3CC[N+]2(C)[O-])cc1O` (stereo partly shown), the “hERG current change (%, negative = inhibition) at 1uM” value is given as 16.9%. The result for `Clc1ccc(CN2CCC(Cc3ccccc3)CC2)cc1` reads 12.3%.

On to `Cc1ccc(CN2CCC(c3cc(-c4ccc(Cl)cc4)n[nH]3)CC2)cc1`, for which the “hERG current change (%, negative = inhibition) at 1uM” value is listed as -78.1%. The result for `CCOc1cccc(-c2nn3c(-c4cc(C)[nH]n4)nnc3s2)c1` reads -8.21%; that for `Cc1ccc(CN2C3CCCC2CC(NC(=O)c2ccc(C)cc2)C3)cc1` (stereo not shown), -77.3%; that for `CCCCCc1nnc(NC(=O)C2=COCCO2)s1`, 6.91%. Regarding `CCN1/C(=C/C=C/C=C/c2sc3ccccc3[n+]2CC)Sc2ccccc21.[I-]`, the “hERG current change (%, negative = inhibition) at 1uM” value is listed as -37.5%. Turning to `Cn1c(N)c(C(=O)COC(=O)CCCOc2ccc(Cl)cc2Cl)c(=O)n(C)c1=O`, the “hERG current change (%, negative = inhibition) at 1uM” value is recorded as 16%. As for `O=C(CSc1nn(-c2ccc(Cl)cc2)c(=S)s1)N1CCN(C(=O)c2ccco2)CC1`, the figure is -44.1%; as for `Cc1ccc(CN(c2ccc(C(=O)NCc3cccnc3)cc2)S(C)(=O)=O)cc1`, 1.51%; as for `Cc1ccc(N(CC(O)CN2CCCC2)S(=O)(=O)c2ccccc2)cc1` (stereo not shown), -47.4%. In the case of `CCc1ccc(CN2CCC(Oc3ccc(C(=O)N4CCCC4)cc3)CC2)cc1`, the “hERG current change (%, negative = inhibition) at 1uM” value is -77.5%. `CN(C)c1ccc(CN(C(=O)/C=C/c2ccco2)C2CCS(=O)(=O)C2)cc1` (stereo not shown): the “hERG current change (%, negative = inhibition) at 1uM” value amounted to 11.7%. `Cc1cc(/C([O-])=C(/C(=S)Nc2ccc(F)cc2)[n+]2ccccc2)c(C)n1-c1ccc(F)cc1`: the “hERG current change (%, negative = inhibition) at 1uM” value is -1.77%. As for `Cc1cccn2c(=O)c3cc(C(=O)NCC4CCCO4)c(=N)n(C4CCCCC4)c3nc12` (stereo not shown), the figure is -83.7%; as for `Cc1ccc(-c2nnc(SCc3ccc(C#N)cc3)n2Cc2ccco2)cc1`, -19.2%; as for `CC(C)[C@@H]1NC(=O)c2cc([N+](=O)[O-])cc(I)c2NCCC[C@@H](C(N)=O)NC(=O)[C@H](CO)NC1=O`, 8.46%. Turning to `Cc1cccc(-c2nnc(SCc3ccc(C#N)cc3)n2Cc2ccco2)c1`, the “hERG current change (%, negative = inhibition) at 1uM” value is on record as -44%.

For `COc1cc(C(=O)N(CCc2ccccc2)C2=CC3CCC(C2)N3C)cc(OC)c1OC.Cl.O` (stereo not shown), the “hERG current change (%, negative = inhibition) at 1uM” value was -13.5%.

`N=c1c(S(=O)(=O)c2ccc(Cl)cc2)cc2c(=O)n3ccccc3nc2n1Cc1cccnc1`: the “hERG current change (%, negative = inhibition) at 1uM” value is recorded as 7.26%. For `CC(C)(C)c1cc(C(=O)NN)n(Cc2ccc(Cl)cc2Cl)n1`, the “hERG current change (%, negative = inhibition) at 1uM” value is listed as 16.3%. For `O=C(CN1CCCc2ccccc21)NCc1ccc2c(c1)OCO2`, the “hERG current change (%, negative = inhibition) at 1uM” value was 9.15%. The result for `CC(C)Cn1cc(C(=O)N2CCC3(CC2)OCCO3)c2c3ccccc3n(C)c2c1=O` reads -1.15%; that for `O=C1CC2(CCN(C(=O)c3cccc([N+](=O)[O-])c3)CC2)Oc2ccccc21`, -66.7%; that for `Cc1cccc(CSc2nnc(-c3ccccn3)n2N)c1`, 9.76%. As for `COc1cc(C2C(C(=O)c3cccs3)=C(O)C(=O)N2c2cc(C)on2)ccc1O` (stereo not shown), the “hERG current change (%, negative = inhibition) at 1uM” value turned out to be 2.84%.
